High-throughput results from PubChem BioAssay.
In the library only some 17% were active in any assay of this set; here they are far more common.
HepG2 viability – kills HepG2 cells in TGF-b inhibitor counter-screen; HepG2 CAGA-GFP viability, ATP luminescence, 18 h; Potency, µM (doses to about 46.1 µM), for the others: at the highest dose activity change, negative = cytotoxicity, hits mostly cytotoxic; hit rate 0.76% among 410,000
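HepG2 CAGA-GFP cells (1000/well, DMEM with 1% FBS) received compound, then TGF-beta at 500 pg/mL final, and were incubated 18 hours at 37 degrees C. Viability was read by CellTiter-Glo luminescence. Media-only wells were set as complete cell-killing and DMSO as no toxicity.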
TDP1 cell noCPT – qHTS for Inhibitors of human tyrosyl-DNA phosphodiesterase 1 (TDP1): qHTS in cells in absence of CPT; Potency, µM (doses to about 46.2 µM), for the others: top-dose activity change, negative = growth inhibition, most hits filed as inhibitors; AID 686978, 2013; hit rate 15% among 420,000; DT40 Tdp1-/- hTDP1 cells, no CPT, ATP luminescence, 48 h; also: % is scaled to controls: 0 for no effect and ±100 for the full control effect; nearly all actives have a fitted effect of over 55% in size
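Camptothecin absent (DMSO only). Human TDP1-complemented DT40 knockout cells, 400 cells/well, 37 °C for minimum 48 hr; ATP measured via CellTiter-Glo, 30 min dark incubation, luminescence.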
TGFb SMAD3 inh – blocks TGF-b signaling; HepG2 CAGA-GFP TGF-b/SMAD3 reporter, GFP fluorescence, 18 h; TGF-beta stimulated, 500 pg/mL final; Potency, µM (top dose mostly 46.1 µM), inactives show at the top dose activity, negative = inhibition, usual class: inhibitors; AID 588855; hit rate 1.2% among 410,000; also: % is scaled to controls: 0 for no effect and ±100 for the full control effect; nearly all actives have a fitted effect of over 65% in size
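First, reporter cells (HEPG2 CAGA-GFP) rested 2 h at 37 degrees C. Next, compounds were pinned in and TGF-beta added to 500 pg/mL final. After 18 h, GFP was imaged per cell and summed per well.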
TDP1 cell CPT – DT40-hTDP1 cell growth loss with CPT; Potency, µM (titrated, usually from 46.2 µM), for the others: at the top dose activity change, negative = growth inhibition, most hits filed as inhibitors; hit rate 12% among 420,000; chicken DT40 Tdp1-/-;hTDP1 cells + 20 nM CPT, ATP luminescence, 48 h; also: % is scaled to controls: 0 for no effect and ±100 for the full control effect; nearly all actives have a fitted effect of over 55% in size
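Chicken DT40 Tdp1-/- cells complemented with human TDP1, 400 cells/well, exposed to compounds plus 20 nM camptothecin for at least 48 h at 37 C; viability read as ATP content by CellTiter-Glo luminescence.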
HT1080 IDH1KD tx – HT-1080 IDH1 knockdown cell toxicity (counter line). AID 686971. Potency, µM (doses to about 46.1 µM), for the others: top-dose activity, negative = toxicity, most hits filed as cytotoxic. hit rate 2% among 360,000. HT-1080 IDH1 knockdown viability, ATP luminescence, 48 h;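 also: 0% = DMSO wells and -100% = cell-free medium wells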
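Luminescent ATP read-out (CellTiter-Glo, 10 min at room temperature) after 48 h compound exposure at 37 °C gave viability of IDH1-knockdown HT-1080 cells. Activity was normalised to DMSO and cell-free wells, then fitted as concentration-response curves.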
HT1080NT lethal – kills 2HG-producing HT-1080-NT fibrosarcoma cells; HT-1080-NT fibrosarcoma viability, CellTiter-Glo ATP luminescence, 48 h; Potency, µM (highest dose often 46.1 µM), inactives show at the highest dose activity, negative = less viability, hits mostly cytotoxic; hit rate 1.6% among 360,000;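 also: NT is the 2HG producing partner of a matched IDH1 knockdown line; 0% = DMSO-treated cells and -100% = media-only wells without cells; nearly all actives have a fitted effect of over 55% in size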
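Luminescent CellTiter-Glo readout after 48 hours of compound exposure at 37 degrees C defined viability of HT-1080-NT cells. Activity was normalized to DMSO wells and cell-free media wells; concentration-response curves were fitted and assigned curve classes.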
* = called active by the depositor; ? = inconclusive; / = no result shown; [ ] = dose if it differs, or a comment. Calls follow the shape of the dose curve; as a rule, active = well fitted curve in the direction sought with a large enough effect; inconclusive = small, poorly fitted or top-dose-only effect, or another doubt; inactive = no such curve, though single readings can be large; an effect the other way counts as inactive or inconclusive. Potency is read from the fitted curve at half-maximal effect.

SMILES | HepG2 viability | TDP1 cell noCPT | TGFb SMAD3 inh | TDP1 cell CPT | HT1080 IDH1KD tx | HT1080NT lethal
CC1CCN(c2c(NCC3CCC(C(=O)NCCC4=CCCCC4)CC3)c(=O)c2=O)CC1 (stereo unspecified) | -10% | ? | -16% | 18µM* | 12% | 17%
CCOc1ccc(Oc2ccccc2NC(=O)CSCC(=O)Nc2cc(C)on2)cc1 | -23% | 13µM* | 0% | 23µM* | ? | ?
O=C(NCC1CCCO1)C1CCN(C2CCN(C(=O)CC3CCCC3)CC2)CC1 (stereo unspecified) | 0% | 6% | -2% | 5% | 8% | 9%
O=C(OC(C(=O)NCc1ccc2c(c1)OCO2)c1ccncc1)c1ccc(Cl)nc1 (stereo unspecified) | 7% | 1% | -1% | 13% | 7% | 8%
OC[C@@H]1[C@@H](c2ccc(F)cc2)C(c2cccc(Cl)c2)=NN1c1ccccc1 | -91% | 23µM* | ? | 21µM* | -21% | -21%
CO/N=C\CC(=O)Nc1ccc(Cl)cc1Cl | 1% | 21µM* | -16% | 12µM* | 8.2µM* | ?
COc1cc2c(c(OC)c1OC)C(=O)CC2 | 15% | 7% | -4% | 4% | 4% | 0%
CN(C)CCNc1nc(Oc2cccc(F)c2)c2sccc2n1 | -19% | ? | 5% | ? | ? | ?
O=C(CSc1nc2cc(C(=O)NC3CCCC3)ccc2c(=O)n1CC1CCCO1)c1cccc(Cl)c1 (stereo unspecified) | -6% | 23µM* | -19% | 21µM* | / | /
COc1ccc(CN(C(=O)c2nsc(Cl)c2Cl)C(C(=O)NC2CCCCC2)c2ccc(OC)cc2)cc1 (stereo unspecified) | -20% | 23µM* | -7% | 5.8µM* | ? | ?
COc1ccccc1CNC(=O)CCC1N=C2c3ccccc3N=C(SCc3ccccc3Cl)N2C1=O (stereo unspecified) | -5% | ? | ? | ? | / | /
O=C(CCn1nc(-c2ccc(Cl)cc2)c2ccccc2c1=O)Nc1cccnc1 | -7% | ? | -2% | ? | -16% | -6%
Cc1ccc(CNC(=O)C2CCCN(c3nc4ccccc4n4cccc34)C2)cc1 (stereo unspecified) | -18% | ? | -18% | ? | / | /
CCCCNC(=S)N/N=C1\C(=O)c2cccc3cccc1c23 | 2% | 26µM* | 5% | ? | 9% | 9%
COc1cccc(Nc2nc(C(N)c3ccccc3Cl)cs2)n1 (stereo unspecified) | -27% | 15µM* | ? | 21µM* | ? | ?
COC(=O)C1=CN(c2cc(C)cc(C)c2)C=C(C(=O)OC)C1c1ccc(OC)c(O)c1 | -9% | ? | ? | ? | ? | ?
Cc1ccc2[nH]c3c(c2c1)CN(C(=O)CC1(c2ccccc2)CC(=O)N(Cc2cccnc2)C1=O)CC3 (stereo unspecified) | / | 16µM* | / | ? | / | /
Cc1ccc(C(O)c2ncc(-c3ccccc3Cl)[nH]2)cc1 (stereo unspecified) | -18% | ? | -2% | -18% | 10% | 17%
COC(=O)c1c(NC(=O)/C=C/C(=O)O)sc(Cc2ccccc2)c1C | -50% | ? | ? | 21µM* | ? | -29%
COc1c(C)cccc1C(=O)NCc1ccc2c(c1)OCO2 | -2% | -19% | 3% | -1% | 5% | 5%
COc1cc(/C=N/NC(=O)c2nnn(-c3nonc3N)c2C(C)C)ccc1OCc1ccccc1 | -26% | 21µM* | ? | ? | -27% | ?
CC(Sc1nccn1C)C(=O)c1c(N)n(C)c(=O)n(C)c1=O (stereo unspecified) | -5% | -1% | -18% | -3% | -2% | 1%
O=C1COc2ccc(C(=O)COC(=O)c3nc(Cl)ccc3Cl)cc2N1 | -10% | -13% | 3% | ? | -2% | -1%
CCOC(=O)C1=C(O)C(=O)N(Cc2ccccc2)CC1 | 9% | -10% | -12% | -6% | 9% | 4%
CCc1nc2ccc(C(=O)NCc3ccccc3OC)cn2c1N(C)Cc1ccc(N(C)C)cc1 | -28% | 21µM* | 0% | 21µM* | 0% | 0%
CCN(CC)CCNC(=O)COc1ccc(Cl)cc1 | / | -24% | / | 1% | / | /
